Test results published in PubChem BioAssay.
Values joined by “and” are separate entries in the source; they are usually repeats but may differ in a detail not shown here. Equal entries are not always repeated. Active and inactive are the calls of the source. Unless noted, how the calls were made is not given here.

How the values were obtained:
[1] = circadian clock period modulators, cell-based, LOPAC library, luminescence reporter (AID 2774); conditions: circadian reporter cells, at 7 µM, actives lie on both sides;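 further: values are relative to mean of DMSO wells on each plate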
[2] = liver-stage malaria parasite growth inhibition, primary screen, cell-based, HepG2, luciferase luminescence, HepG2 viability (AID 624349; in the data active means parasite load remaining mostly below about 12%, no sharp cut-off; inactive means mostly above about 10%;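 further: 100% = mean of DMSO negative control wells on the same plate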); conditions: P. berghei liver stage in HepG2, luciferase luminescence, concentration not given here; parasite load remaining: stronger effect = lower value; viability: measured here: HepG2 viability without parasites
[3] = tested on: Hepatitis C virus NS3 helicase; assay: HCV NS3 helicase inhibitors, primary screen, biochemical, fluorescence polarization, LOPAC1280 library (AID 687035; in the data active means inhibition above about 37%); conditions: Purified HCV NS3 helicase, Cy5-dT15 ssDNA binding fluorescence polarization; stronger effect = higher value; concentration not given here
[4] = Cy5 fluorescence quenching or enhancement artefacts, artefact control for HCV NS3 helicase inhibitor project, biochemical, LOPAC1280 (AID 687037); conditions: Cy5-DNA-NS3h complex fluorescence interference counterscreen
[5] = tested on: Aerobactin synthetase IucA (Klebsiella pneumoniae); assay: IucA aerobactin synthetase inhibitors, biochemical, Tocris library, absorbance (AID 1345561); conditions: purified IucA enzyme assay, absorbance (OD) read-out; stronger effect = lower value;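 tested at 8 µM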;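 further: 100% = enzyme without compound and 0% = no enzyme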
[6] = sensitizers of A549 cells to miR-34 induction, primary screen, imaging, A549 dox-inducible miR-34, nuclei and caspase counts (AID 1347080;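 active means compounds whose cell count with miR-34 switched on is under 0.7 times the count with it off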); conditions: A549 miR-34 inducible, Hoechst nuclei count, 48 h
[7] = phospholipid biosynthesis inhibitors in animal cells, primary screen, cell-based, LOPAC library, screen 4 (AID 1347384); conditions: phospholipid biosynthesis inhibition screen, at 10 µM
[8] = viability rescue of complex I mutant cybrids, primary screen, cell-based, galactose medium, ATP luminescence (AID 1645843;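 active means z-score of at least 1.8 in each of two replicates, scored against plate mean and spread of sample wells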;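 further: positive z means more ATP and so rescue of galactose-driven cybrid death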); conditions: complex I mutant cybrid cells, 72 h, stronger effect = higher value
[9] = inhibitors of Cryptococcus chitosan production, flow cytometry, Cibacron Brilliant Red staining (AID 1347148); conditions: Cryptococcus neoformans chitosan, stronger effect = lower value; at 10 µM unless noted;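 further: compound exposure lasted three days at 37 degrees C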
[10] = hESC survival regulators, cell-based (AID 493140); conditions: human embryonic stem cell survival screen; stronger effect = higher value;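 further: cells exposed to compounds for four days before counting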
[11] = survival rescue of mitochondrial mutant cells in low glucose, primary screen, MELAS cybrids, Rieske KO mouse fibroblasts, CellTiter-Glo (AID 1508586;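 active means mean z-score across replicates of 1.96 or higher in either the MELAS or the Rieske mutant cell line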;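 further: z relative to plate mean and SD of compound and empty wells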)
[12] = ovarian cancer cell viability with rucaparib, profiling panel, oncology-focused library, rucaparib conditional (AID 1508598;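 active means normalized viability below 100% at a tested concentration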); conditions: patient-derived ovarian cancer cells, CellTiter-Glo viability, 144 h, stronger effect = lower value
[13] = stronger effect = lower value, cell number ratio, induced over uninduced
[14] = measured here: relative caspase fold change +Dox/-Dox
[15] = measured here: total cells with miR-34 induction, stronger effect = lower value
[16] = measured here: total cells without miR-34 induction

O=C1Cc2c([nH]c3ccc(Br)cc23)-c2ccccc2N1
period change [1]: -0.835 h (active)
parasite load remaining [2]: 33% (inactive)
viability [2]: 64.2%
inhibition [3]: 1% (inactive)
fluorescence ratio (interference) [4]: 1 (inactive)
remaining activity [5]: 115% (inactive)
fold change [6, 13]: 1.11 (inactive) and 0.922 (inactive) and 1.05 (inactive)
fold change [6, 14]: 0.981 and 0.403 and 0.535
cell count [6, 15]: 4020 and 4080 and 1060
cell count [6, 16]: 3640 and 4430 and 1010
outcome [7]: inactive
z-score [8]: -0.785 (inactive) and -0.43 (inactive)

CC(C)NC[C@H](O)COc1cccc2[nH]ccc12
period change [1]: 0.125 h (inactive)
inhibition [3]: -2% (inactive)
fluorescence ratio (interference) [4]: 1 (inactive)
remaining activity [5]: 102% (inactive)
fold change [6, 13]: 0.97 (inactive) and 0.927 (inactive)
fold change [6, 14]: 1.45 and 1.12
cell count [6, 15]: 9970 and 8970
cell count [6, 16]: 10300 and 9670
outcome [7]: inactive
z-score [8]: -0.095 (inactive) and -0.03 (inactive)

COC(=O)c1c(C)[nH]c(C)c1C(=O)c1ccccc1Cc1ccccc1
period change [1]: 0.045 h (inactive)
inhibition [3]: -1% (inactive)
fluorescence ratio (interference) [4]: 1 (inactive)
remaining activity [5]: 110% (inactive)
fold change [6, 13]: 0.994 (inactive) and 1.2 (inactive) and 0.953 (inactive)
fold change [6, 14]: 0.778 and 0.775 and 0.777
cell count [6, 15]: 7970 and 5070 and 7630
cell count [6, 16]: 8020 and 4240 and 8010
fold fluorescence [9]: 5.89 [at 143.9 µM] (inactive)
outcome [7]: inactive
z-score [8]: -0.58 (inactive) and -0.485 (inactive)

CN(C)CCCn1cc(C2=C(c3c[nH]c4ccccc34)C(=O)NC2=O)c2ccccc21
survival [10]: 60.4 (inactive)
parasite load remaining [2]: 40.8% (inactive)
viability [2]: 101%
remaining activity [5]: 99.8% (inactive)
fold change [6, 13]: 1.07 (inactive) and 1 (inactive) and 1.3 (inactive)
fold change [6, 14]: 0.742 and 0.718 and 1.02
cell count [6, 15]: 1180 and 5040 and 4700
cell count [6, 16]: 1100 and 5040 and 3620
fold fluorescence [9]: 5.95 [at 121.2 µM] (inactive)
z-score ([11]; MELAS cybrid survival, CellTiter-Glo 48 h, stronger effect = higher value): -0.455 (inactive)
z-score ([11]; Rieske KO mouse fibroblast survival, CellTiter-Glo 72 h): -0.16
viability ([12]; at 0.000305 µM, OCI-C5x cells, with rucaparib 10 µM, 100% = cells with rucaparib alone): 111% (inactive)
viability ([12]; at 0.000305 µM, OCI-C5x cells, without rucaparib): 113% (inactive)
viability ([12]; at 0.000305 µM, OCI-P5x cells, with rucaparib 20 µM, 100% = cells with rucaparib alone): 94.2% (active)
viability ([12]; at 0.000305 µM, OCI-P5x cells, without rucaparib): 96.8% (active)
viability ([12]; at 0.00122 µM, OCI-C5x cells, with rucaparib 10 µM, 100% = cells with rucaparib alone): 124% (inactive)
viability ([12]; at 0.00122 µM, OCI-C5x cells, without rucaparib): 118% (inactive)
viability ([12]; at 0.00122 µM, OCI-P5x cells, with rucaparib 20 µM, 100% = cells with rucaparib alone): 102% (inactive)
viability ([12]; at 0.00122 µM, OCI-P5x cells, without rucaparib): 96% (active)
viability ([12]; at 0.00488 µM, OCI-C5x cells, with rucaparib 10 µM, 100% = cells with rucaparib alone): 118% (inactive)
viability ([12]; at 0.00488 µM, OCI-C5x cells, without rucaparib): 118% (inactive)
viability ([12]; at 0.00488 µM, OCI-P5x cells, with rucaparib 20 µM, 100% = cells with rucaparib alone): 104% (inactive)
viability ([12]; at 0.00488 µM, OCI-P5x cells, without rucaparib): 101% (inactive)
viability ([12]; at 0.0195 µM, OCI-C5x cells, with rucaparib 10 µM, 100% = cells with rucaparib alone): 118% (inactive)
viability ([12]; at 0.0195 µM, OCI-C5x cells, without rucaparib): 108% (inactive)
viability ([12]; at 0.0195 µM, OCI-P5x cells, with rucaparib 20 µM, 100% = cells with rucaparib alone): 103% (inactive)
viability ([12]; at 0.0195 µM, OCI-P5x cells, without rucaparib): 105% (inactive)
viability ([12]; at 0.0781 µM, OCI-C5x cells, with rucaparib 10 µM, 100% = cells with rucaparib alone): 113% (inactive)
viability ([12]; at 0.0781 µM, OCI-C5x cells, without rucaparib): 120% (inactive)
viability ([12]; at 0.0781 µM, OCI-P5x cells, with rucaparib 20 µM, 100% = cells with rucaparib alone): 101% (inactive)
viability ([12]; at 0.0781 µM, OCI-P5x cells, without rucaparib): 105% (inactive)
viability ([12]; at 0.313 µM, OCI-C5x cells, with rucaparib 10 µM, 100% = cells with rucaparib alone): 120% (inactive)
viability ([12]; at 0.313 µM, OCI-C5x cells, without rucaparib): 134% (inactive)
viability ([12]; at 0.313 µM, OCI-P5x cells, with rucaparib 20 µM, 100% = cells with rucaparib alone): 108% (inactive)
viability ([12]; at 0.313 µM, OCI-P5x cells, without rucaparib): 109% (inactive)
viability ([12]; at 1.25 µM, OCI-C5x cells, with rucaparib 10 µM, 100% = cells with rucaparib alone): 122% (inactive)
viability ([12]; at 1.25 µM, OCI-C5x cells, without rucaparib): 130% (inactive)
viability ([12]; at 1.25 µM, OCI-P5x cells, with rucaparib 20 µM, 100% = cells with rucaparib alone): 116% (inactive)
viability ([12]; at 1.25 µM, OCI-P5x cells, without rucaparib): 109% (inactive)
viability ([12]; at 5 µM, OCI-C5x cells, with rucaparib 10 µM, 100% = cells with rucaparib alone): 109% (inactive)
viability ([12]; at 5 µM, OCI-C5x cells, without rucaparib): 146% (inactive)
viability ([12]; at 5 µM, OCI-P5x cells, with rucaparib 20 µM, 100% = cells with rucaparib alone): 101% (inactive)
viability ([12]; at 5 µM, OCI-P5x cells, without rucaparib): 105% (inactive)
z-score [8]: -0.475 (inactive)

O=C(NCCCCCCNC(=O)ON=C1CCCCC1)ON=C1CCCCC1
remaining activity [5]: 126% (inactive)
fold change [6, 13]: 0.722 (inactive) and 0.829 (inactive)
fold change [6, 14]: 1.07 and 1.04
cell count [6, 15]: 3570 and 6850
cell count [6, 16]: 4940 and 8260
fold fluorescence [9]: 7.89 [at 126.7 µM] (inactive)
z-score [8]: -0.255 (inactive)

CC(C)(C)c1cc(O)c(C(C)(C)C)cc1O
remaining activity [5]: 129% (inactive)
fold change [6, 13]: 1.1 (inactive) and 0.907 (inactive)
fold change [6, 14]: 1.08 and 0.716
cell count [6, 15]: 1530 and 6190
cell count [6, 16]: 1390 and 6820
fold fluorescence [9]: 11.1 [at 224.9 µM] (inactive)
z-score [8]: -0.7 (inactive)

O=C1C(SCCO)=C(SCCO)C(=O)c2ccccc21
period change [1]: -0.12 h (inactive)
inhibition [3]: -3% (inactive)
fluorescence ratio (interference) [4]: 1 (inactive)
remaining activity [5]: 112% (inactive)
fold change [6, 13]: 1.25 (inactive) and 0.776 (inactive) and 0.848 (inactive)
fold change [6, 14]: 0.902 and 1.05 and 1.12
cell count [6, 15]: 1490 and 1050 and 1210
cell count [6, 16]: 1190 and 1350 and 1420
fold fluorescence [9]: 6.37 [at 161.1 µM] (inactive)
outcome [7]: inactive
z-score [8]: -1.04 (inactive) and -0.82 (inactive)

O=C(OCCN1CCOCC1)C1(c2ccccc2)CCCCC1
period change [1]: -0.085 h (inactive)
inhibition [3]: -2% (inactive)
fluorescence ratio (interference) [4]: 1 (inactive)
remaining activity [5]: 124% (inactive)
fold change [6, 13]: 1.05 (inactive) and 1.02 (inactive)
fold change [6, 14]: 1.06 and 0.742
cell count [6, 15]: 10700 and 8020
cell count [6, 16]: 10200 and 7840
outcome [7]: inactive
z-score [8]: -0.08 (inactive) and -0.97 (inactive)

O=c1[nH]c2cc([N+](=O)[O-])c([N+](=O)[O-])cc2[nH]c1=O
period change [1]: 0.075 h (inactive)
inhibition [3]: -4% (inactive)
fluorescence ratio (interference) [4]: 1 (inactive)
remaining activity [5]: 109% (inactive)
fold change [6, 13]: 0.955 (inactive) and 0.937 (inactive)
fold change [6, 14]: 1 and 0.778
cell count [6, 15]: 9840 and 7960
cell count [6, 16]: 10300 and 8490
outcome [7]: inactive
z-score [8]: -0.11 (inactive) and 0.22 (inactive)

CC[C@H](NC(=O)c1c(C)c(-c2ccccc2)nc2ccccc12)c1ccccc1
period change [1]: 0.09 h (inactive)
inhibition [3]: 1% (inactive)
fluorescence ratio (interference) [4]: 1 (inactive)
remaining activity [5]: 110% (inactive)
fold change [6, 13]: 1.28 (inactive) and 0.912 (inactive)
fold change [6, 14]: 1.6 and 0.801
cell count [6, 15]: 6890 and 7500
cell count [6, 16]: 5390 and 8230
outcome [7]: inactive
z-score [8]: 1.77 (inactive) and 1.96 (inactive)
